Reference: PubChem BioAssay (NCATS)
Results filed as inconclusive are left out. The source made the active and inactive calls. The call rests on the fitted dose curve; in most records, active means well fitted curve in the direction sought with a large enough effect; inconclusive means small, poorly fitted or top-dose-only effect, or another doubt; inactive means no such curve, though single readings can be large; an effect the other way counts as inactive or inconclusive.

Columns and labels:
[1] = target: Rap guanine nucleotide exchange factor 3 (Homo sapiens) (UniProt O95398); test: Confirmatory qHTS for antagonist of cAMP-regulated guanine nucleotide exchange factor 3 (EPAC1) (AID 1645880); conditions: EPAC1 Rap1B-BODIPY-GDP exchange, fluorescence; activity, negative = inhibition: at 115 µM (top of the series); further: nearly all actives have a fitted effect of over 55% in size; further: potency means the concentration at half of the fitted maximal effect
Sequence of Rap guanine nucleotide exchange factor 3 (Homo sapiens) (O95398 whole entry, looked up): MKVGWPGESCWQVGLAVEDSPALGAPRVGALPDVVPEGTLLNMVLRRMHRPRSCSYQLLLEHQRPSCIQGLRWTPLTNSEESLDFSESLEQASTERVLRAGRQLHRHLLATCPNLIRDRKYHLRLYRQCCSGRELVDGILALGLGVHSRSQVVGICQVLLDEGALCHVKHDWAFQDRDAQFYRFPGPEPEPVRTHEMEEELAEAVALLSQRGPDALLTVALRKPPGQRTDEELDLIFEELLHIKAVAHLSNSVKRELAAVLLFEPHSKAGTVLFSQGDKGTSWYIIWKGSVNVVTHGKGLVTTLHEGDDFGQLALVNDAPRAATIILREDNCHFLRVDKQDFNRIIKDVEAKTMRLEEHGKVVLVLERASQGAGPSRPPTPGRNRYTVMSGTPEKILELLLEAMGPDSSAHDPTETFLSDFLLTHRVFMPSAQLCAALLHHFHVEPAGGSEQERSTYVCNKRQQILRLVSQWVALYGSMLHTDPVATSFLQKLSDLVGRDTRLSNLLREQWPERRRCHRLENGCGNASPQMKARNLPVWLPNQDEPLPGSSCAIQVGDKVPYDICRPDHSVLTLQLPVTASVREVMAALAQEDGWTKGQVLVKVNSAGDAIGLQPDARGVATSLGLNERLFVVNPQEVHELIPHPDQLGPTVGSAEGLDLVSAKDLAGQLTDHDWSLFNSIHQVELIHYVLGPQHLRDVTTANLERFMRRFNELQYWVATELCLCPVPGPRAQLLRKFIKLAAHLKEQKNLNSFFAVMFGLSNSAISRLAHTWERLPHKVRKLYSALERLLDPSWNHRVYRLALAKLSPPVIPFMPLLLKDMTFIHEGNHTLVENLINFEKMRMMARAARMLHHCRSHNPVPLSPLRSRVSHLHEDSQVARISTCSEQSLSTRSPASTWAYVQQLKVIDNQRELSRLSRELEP
How it was run: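 Nucleotide exchange uses 100 nM EPAC1, 250 nM RAP1B-BODIPY-GDP and 50 uM GDP, with compounds in a concentration-titration series. After 5 min at room temperature, fluorescence (480 nm ex/540 nm em) is read every 5 min for 30 min. Data are normalized to control ATA and DMSO.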

[2] = target: Rap guanine nucleotide exchange factor 3 (Homo sapiens) (UniProt O95398); test: Confirmatory qHTS for agonist of cAMP-regulated guanine nucleotide exchange factor 3 (EPAC1) (AID 1645881);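 further: EPAC1 catalysed release of BODIPY-GDP from Rap1B seen as fluorescence loss; nearly all actives have a fitted effect of over 75% in size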
[3] = target: Rap guanine nucleotide exchange factor 4 (Homo sapiens) (UniProt Q8WZA2); test: Confirmatory qHTS for antagonist of cAMP-regulated guanine nucleotide exchange factor 4 (EPAC2) (AID 1645885); further: nearly all actives have a fitted effect of over 25% in size
Sequence of Rap guanine nucleotide exchange factor 4 (Homo sapiens) (Q8WZA2 whole entry, looked up): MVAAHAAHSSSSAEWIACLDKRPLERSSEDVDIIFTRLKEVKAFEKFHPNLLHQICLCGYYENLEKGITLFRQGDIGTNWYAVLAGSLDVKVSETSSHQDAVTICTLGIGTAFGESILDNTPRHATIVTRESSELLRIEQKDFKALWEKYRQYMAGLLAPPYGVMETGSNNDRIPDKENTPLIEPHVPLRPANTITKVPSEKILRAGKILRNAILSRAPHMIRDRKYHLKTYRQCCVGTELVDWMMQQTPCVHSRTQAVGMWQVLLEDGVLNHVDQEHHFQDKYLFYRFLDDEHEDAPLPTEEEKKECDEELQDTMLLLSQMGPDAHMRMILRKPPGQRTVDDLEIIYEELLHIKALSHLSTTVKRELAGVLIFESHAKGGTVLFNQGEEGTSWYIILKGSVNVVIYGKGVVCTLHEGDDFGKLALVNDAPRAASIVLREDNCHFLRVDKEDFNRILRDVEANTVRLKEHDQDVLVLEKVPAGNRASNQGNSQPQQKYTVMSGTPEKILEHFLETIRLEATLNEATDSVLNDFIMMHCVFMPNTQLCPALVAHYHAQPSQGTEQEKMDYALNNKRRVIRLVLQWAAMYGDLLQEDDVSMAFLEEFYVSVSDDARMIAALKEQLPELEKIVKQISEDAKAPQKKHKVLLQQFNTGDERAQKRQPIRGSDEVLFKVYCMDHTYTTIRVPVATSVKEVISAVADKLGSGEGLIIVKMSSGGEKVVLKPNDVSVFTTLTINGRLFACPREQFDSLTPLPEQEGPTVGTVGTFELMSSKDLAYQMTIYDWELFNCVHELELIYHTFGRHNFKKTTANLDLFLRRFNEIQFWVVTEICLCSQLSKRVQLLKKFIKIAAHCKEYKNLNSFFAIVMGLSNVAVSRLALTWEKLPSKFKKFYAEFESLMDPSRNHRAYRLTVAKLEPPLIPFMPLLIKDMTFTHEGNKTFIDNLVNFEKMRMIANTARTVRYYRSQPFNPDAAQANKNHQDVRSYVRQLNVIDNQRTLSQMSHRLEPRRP

[4] = target: Rap guanine nucleotide exchange factor 3 (Homo sapiens) (UniProt O95398); test: Counterscreen qHTS for antagonist of cAMP-regulated guanine nucleotide exchange factor 3 (EPAC1) (AID 1645888);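 further: fluorescence loss as bound BODIPY-GDP is released from Rap1B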
How it was run: (§1)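 Measured: fluorescence of BODIPY-GDP bound to Rap1B, which falls as exchange proceeds. Conditions include 50 uM competing GDP, 5 and 30 min reads, and a later cAMP challenge for antagonist detection.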

[5] = target: Rap guanine nucleotide exchange factor 3 (Homo sapiens) (UniProt O95398); test: Counterscreen qHTS for agonist of cAMP-regulated guanine nucleotide exchange factor 3 (EPAC1) (AID 1645889); further: nearly all actives have a fitted effect of over 40% in size
How it was run: as §1

Measured: Potency

Nc1nc2ccccc2n1S(=O)(=O)c1ccc([N+](=O)[O-])cc1
inactive: all assays above

CC(=O)N1CCN(C(=O)c2[nH]c(C(F)(F)F)nc2-c2ccccc2)CC1
inactive: all assays above

CCn1nc(C)c(C(=O)Nc2cc(Oc3ccc(Cl)cc3)cc([N+](=O)[O-])c2)c1C
inactive: all assays above

CCOC(=O)c1cc2c(=O)n3ccccc3nc2n(C(C)C)c1=NC(=O)c1cc2ccccc2o1
active: [1] 75.7 µM
inactive: all other assays above

O=C1C=C(c2ccccc2Oc2ccccc2)C[C@@H](c2ccc3c(c2)OCO3)C1
inactive: all assays above
